Shiga toxin inh: inhibitors of Shiga toxin in Vero cells; AID 2315; inhibition, % at 38.7 µM; Vero cells, Shiga toxin protein synthesis inhibition reporter; 290,000 tested, 9.2% active; in the data active = inhibition mostly above about 28%, no sharp cut-off; inactive = mostly below about 43%; also: 0% is about no effect
Cycloheximide cs: affects cycloheximide protein synthesis inhibition readout, counter-screen. cell reporter, cycloheximide protein synthesis inhibition counterscreen. max response, %. 300,000 tested, 12% active. AID 2314; in the data active = max response mostly above about 13%, no sharp cut-off; inactive = mostly below about 14%; also: read at 38.3 µM for the half of the compounds with a filed dose; 0% is about no effect
HCMV antiviral: human cytomegalovirus inhibition; HFF cells, HCMV-luciferase reporter, 72 h; stronger effect = lower value; activity change, negative = inhibition, % at 57.5 µM; 410,000 tested, 4.5% active; AID 1259415; in the data active = activity change below about -60%; inconclusive = no clear call, values can overlap the other calls; inactive = above about -39%; also: % is scaled to controls: 0 for no effect and ±100 for the full control effect
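Cell-based, HFFs, 1000 cells/well, 16 h 37C; cpds in DMSO + HCMV-luc, MOI 1 PFU/cell; 72 h 37C; OneGlo luminescence after 5 min RT; norm. to buffer vs Salinomycin 10uM.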
Pf growth 48h: P. falciparum growth inhibition at 48 hours (one generation) | P. falciparum luciferase growth in erythrocytes, 48 h | Potency, µM (highest dose often 28.7 µM), for inactives: at the highest dose activity change, negative = inhibition, usual class: inhibitors | 310,000 tested, 5.9% active; also: potency is read from the fitted curve at half-maximal effect; % is scaled to controls: 0 for no effect and ±100 for the full control effect
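Read-out is firefly luciferase luminescence from an integrated reporter in P. falciparum, so falling signal marks reduced parasite growth. Infected erythrocytes were at 2% hematocrit and 0.1% parasitemia (final) in Albumax-supplemented RPMI 1640.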
Pf growth 96h: P. falciparum growth inhibition at 96 hour, primary screen for plastid delayed-death inhibitors; P. falciparum luciferase reporter growth, 96 h; Potency, µM (top dose mostly 28.7 µM), for inactives: top-dose activity change, negative = inhibition, usual class: inhibitors; 320,000 tested, 6.9% active; also: potency is read from the fitted curve at half-maximal effect; % is scaled to controls: 0 for no effect and ±100 for the full control effect
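Readout is luminescence from an integrated firefly luciferase in P. falciparum. Red cells, 2% hematocrit and 0.05% parasitemia final, were cultured with compound through two parasite generations (96 hours) at 37 C, 5% CO2.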
* marks the source's active call; other numbers are inactive results; i = inactive; ? = inconclusive; / = not tested or not shown. Rows were chosen to be rich in hits. Some 20% of all compounds tested hit in one or more screens of this group. Unless noted, calls follow the shape of the dose curve; as a rule, active = well fitted inhibition curve with a large enough effect; inconclusive = small, poorly fitted or top-dose-only effect, or another doubt; inactive = no such curve, though single readings can be large or run the other way.

SMILES	Shiga toxin inh	Cycloheximide cs	HCMV antiviral	Pf growth 48h	Pf growth 96h
Clc1ccc(OCc2nn3c(-c4ccncc4)nnc3s2)cc1	-12.5	-2.2	6.3	30.6%	28.5%
Fc1ccccc1-c1csc(=Nc2cccnc2)n1CC1CCCO1 (centres undefined)	6.6	5.4	?	8.28µM*	11.7µM*
CCCc1nnc(SCC(=O)NC2CC2)n1C	-9.9	-4.9	-19.5	17.9%	-2.3%
Cc1nc(N2CCC(C)CC2)c2nnn(Cc3ccccc3)c2n1	56.1*	11.6	-1.3	11.7µM*	14.7µM*
COc1ccc(-c2c[n+]3c4n2CCCCC4=C(c2ccc(Br)cc2)C3)cc1	-12.2	-4.5	-99.7*	3.7µM*	2.08µM*
O=C(N/N=C/c1ccccc1O)NC12CC3CC(CC(C3)C1)C2	139.0*	46.2*	-30.1	1.17µM*	2.62µM*
CC(=O)Nc1cccc(Nc2nc(-c3ccccc3F)nc3ccccc23)c1	-13.9	-1.6	-8.6	-27.7%	?
CCCC(=O)c1ccc(N2CCC(C)CC2)c(F)c1	60.3*	42.7*	-23.2	41.9%	-14.6%
Cc1cc(NC(=O)Nc2ccc(N(C)C)cc2)c2cc(F)cc(F)c2n1	34.2*	28.1*	/	/	/
O=C(NC(=S)Nc1ccccc1)c1csnn1	26.8	22.1*	-17.1	-2.6%	?
Cn1cc(C=O)c2ccccc21	-4.3	5.4	-10.3	50.9%	10.4µM*
COc1ccc(C2CC(c3cccs3)=NN2C(=O)c2ccco2)cc1OC (centres undefined)	17.8	2.6	?	0.262µM*	0.131µM*
c1ccc(CSc2ccc(-c3cccs3)nn2)cc1	40.1*	31.0*	-31.0	200.3%	155.5%
O=C(c1cc2cc(Br)ccc2[nH]1)N1CCC2(CC1)OCCO2	45.7	28.0*	-1.3	?	?
COc1ccccc1-c1nn2c(-c3ccco3)nnc2s1	112.5*	67.7*	91.2	/	?
CN(C)CCNC(=S)Nc1ccc(-c2nc3ccccc3[nH]2)cc1	122.4*	46.0*	116.1	-47.4%	?
NC(=O)[C@@H]1[C@@H]2C(=O)N(c3ccc(F)cc3)C(=O)[C@@H]2[C@H]2C=Cc3ccccc3N21	-6.4	-3.8	47.8	?	?
O=C(N/N=C/c1ccccn1)c1ccc(Cl)cc1	101.9*	45.7*	-97.5*	14.7µM*	14.1%
NS(=O)(=O)c1ccc(N/N=C/c2ccccn2)c([N+](=O)[O-])c1	26.0	-1.1	-63.6*	1.0%	-13.1%
CC(Oc1cccc(Cl)c1)C(=O)Nc1ccc(N2CCOCC2)cc1N1CCOCC1 (centres undefined)	/	/	?	6.57µM*	?
Cc1ccc(Nc2sc(C(=O)c3ccccc3)c(N)c2C(=O)Nc2ccc(Cl)cc2)cc1	/	/	-103.1*	/	/
FC(F)(F)c1cccc(NC(=S)NCc2ccccc2)c1	-8.3	-1.9	-72.6*	?	3.29µM*
COc1ccc(OC)c(Cc2nnc(CCC(=O)NC(C3CC3)C3CC3)o2)c1	58.6	-2.1	-11.6	12.3%	24.7%
COc1ccc(CN(C)C[C@@H]2OCCCC[C@H](C)Oc3ccc(NC(=O)Nc4ccc(F)cc4)cc3C(=O)N([C@H](C)CO)C[C@H]2C)cc1	/	/	-101.7*	/	/
COc1ccc(-c2nnc(SCC(=O)Oc3cc(C)ccc3C)o2)cc1	/	/	-3.8	/	/
SMILES	Shiga toxin inh	Cycloheximide cs	HCMV antiviral	Pf growth 48h	Pf growth 96h
Cc1ccc(N(C(=O)CNC(=O)c2ccco2)C(C(=O)NC2CCCC2)c2ccncc2)cc1C (centres undefined)	-11.3	-3.6	-66.7*	10.5%	?
CCc1cc2cc(C(=O)Nc3ccccc3F)sc2s1	96.6*	29.7*	42.2	203.9%	9.28µM*
CC(C)(C)c1ccc(C(=O)NC(=S)Nn2cnnc2)cc1	120.4*	18.5*	8.9	8.2%	?
Cc1c2cnn(CC(=O)NCCc3ccccc3)c(=O)c2c(C)n1Cc1ccccc1Cl	/	/	5.8	/	/
Nc1cc(=O)nc(SCC(=O)Nc2ccccc2)n1CCc1ccccc1	/	/	11.5	/	/
CCc1cc2c(nc1CC)CCN(CC/C(C)=N/OC[C@H]1O[C@H](c3ccccc3)C=C[C@@H]1Oc1ccc(OC)cc1)C2	-3.3	-3.7	/	?	4.65µM*
CCOc1ccc(C(=O)OC(C)CN2CCCCC2)cc1 (centres undefined)	25.9*	9.7	0.7	-3.9%	?
CC/C(=N\Nc1ccc([N+](=O)[O-])cc1[N+](=O)[O-])c1ccc(O)cc1	2.6	-3.0	-23.2	-17.8%	40.1%
Cc1cccc(C)c1Nc1nnc(SCC(=O)NC(=O)c2cccn2C)s1	-8.3	-2.4	20.0	8.4%	18.0%
Cc1ccc(CNC(=O)C2CCN(Cc3nc(-c4cccc(Br)c4)oc3C)CC2)cc1	/	/	21.9	/	/
CCOC(=O)c1c(C)[nH]c(C(=O)Nc2ccc(NC(C)=O)cc2)c1C	-8.8	-2.9	-65.2*	0.0%	0.0%
O=C(COC(=O)c1cc([N+](=O)[O-])ccc1N1CCOCC1)Nc1ccc(Cl)cc1	-4.5	-3.0	-29.5	4.0%	2.6%
CCc1ccc(CNC(=O)CN2C(=O)CSc3ccc(S(=O)(=O)N4CCOCC4)cc32)cc1	/	/	-17.4	/	/
CCN(CC)C(=O)c1[nH]cnc1C(=O)NCc1ccc(CNC(=O)OC(C)(C)C)cc1	/	/	6.0	-2.7%	?
CC(C)c1ccc(NC(=O)N2CCC(c3nc4ccccc4o3)CC2)cc1	7.0	-2.0	-18.3	24.1%	361.5%
CCOC(=O)C1=C(C)NC(C)=C(C(=O)OCC)C1c1sccc1C	-8.0	-2.8	-19.4	5.22µM*	49.1%
COc1ccc(C2C(O)C(c3c[nH]c4ccccc34)=NN2C(=O)CCl)cc1 (centres undefined)	-5.5	8.3	-103.8*	2.94µM*	?
Cc1ccc(S(=O)(=O)N2CCN(C(=O)c3ccc(N4CCCC4)c([N+](=O)[O-])c3)CC2)cc1	19.5	-2.7	-5.0	?	8.28µM*
Cc1cccc(-c2nsc(SCC(=O)NCC3CCCO3)n2)c1 (centres undefined)	91.1*	44.4*	-7.6	45.3%	69.6%
O=C(N1CCOCC1)N1CCN(c2nc(-c3ccc(F)cc3)cs2)CC1	-3.4	10.2	-14.6	-12.1%	7.38µM*
COc1cc(Cl)c(S(=O)(=O)NCCN2CCOCC2)cc1Cl	4.1	7.0	-18.5	13.4%	/
CC(C)(C)c1ccc(-c2n[nH]c(=S)n2-c2ccccc2)cc1	-12.9	0.6	19.3	310.2%	2.94µM*
O=C1c2cccc3c(N4CCCCC4)ccc(c23)C(=O)N1c1ccccn1	-7.9	-5.7	-4.9	15.9%	55.1%
O=C(Cn1c(=O)n(Cc2ccc(C(=O)NCc3ccc4c(c3)OCO4)cc2)c(=O)c2ccccc21)Nc1cccc(Cl)c1	/	/	11.5	/	/
COc1ccc(CN2C(=NC(=O)C3CCCO3)SC3CS(=O)(=O)CC32)cc1 (centres undefined)	-7.1	1.3	19.0	1.3%	39.7%
COc1ccc(/C=C/CN2CCC(n3nccc3NC(=O)C3CCCC3)CC2)cc1	-3.1	-1.8	-38.7	?	7.6%
CN1CCN(C(CC(=O)Nc2cccc(O)c2)C(=O)O)CC1 (centres undefined)	-14.0	-1.6	/	-7.3%	?
CC(C)Cn1c(N)c(S(=O)(=O)c2cccs2)c2nc3ccccc3nc21	4.1	4.0	/	?	/
CCOC(=O)[C@]12CCC=C1N(Cc1ccc(Cl)cc1Cl)C(=O)[C@H](CC(=O)NCc1cccc(C(F)(F)F)c1)C2	/	/	-16.9	/	/
O=C(NCCc1nc2ccccc2[nH]1)c1cccc(Br)c1	-2.6	-2.4	-70.0*	-7.9%	7.5%

Screens (PubChem)
